Records with an inconclusive call do not appear. Calls of active or inactive are those of the source. Calls come from the whole dose curve; as a rule, active = well fitted cell-killing curve with a large enough effect; inconclusive = small, poorly fitted or top-dose-only effect, or effect the other way; inactive = flat fitted curve, though single readings scatter. Where a SMILES comes first, the peptide text is derived from it. Bridges are numbered along the chain shown (N, C = ends). [ ]: non-standard residue; d: D form. The star is where a group is joined. X1 = CCC(C)C(N)C1=NC(C(=O)*)CS1; dOrn = NCCC[C@@H](N)C(=O)O
Tests used:
Test in all cases: Primary qHTS to identify gynecologic anti-cancer compounds using libraries of approved drugs and bioactive compounds (AID 1345084); note: nearly all actives have a fitted effect of over 55% in size
Conditions in all cases: Gynecologic cancer cell panel viability, ATPlite luminescence, 48 h; series mostly up to 57.5 µM
[1] = tested on: JEG-3
In short: (§1)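 Cell viability after 48 h drug treatment, ATPlite luminescence readout; five doses.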

[2] = tested on: OV90
In short: as §1

[3] = tested on: PA-1
In short: as §1

[4] = tested on: SKOV3
In short: as §1

[5] = tested on: Tov-21-G
In short: as §1

[6] = tested on: Tov112D
In short: as §1
% is set by controls: 0 for no effect and ±100 for the full control effect.

C/C=C(/C)C(=O)O[C@H]1C=C(C)C[C@H](OC(=O)c2ccc(O)cc2)C2[C@](O)(C(C)C)CC[C@@]21C (some centres undefined)
inactive: Potency [1] | Potency [2] | Potency [3] | Potency [4] | Potency [5] | Potency [6]

O=C(/C=C/c1ccc(O)cc1)OC[C@]12O[C@H]1[C@@H](O)[C@@H]1C=CO[C@@H](O[C@@H]3O[C@H](CO)[C@@H](O)[C@H](O)[C@H]3O)[C@@H]12
inactive: Potency [1] | Potency [2] | Potency [3] | Potency [4] | Potency [5] | Potency [6]

COC(=O)C1=CO[C@@H](O[C@@H]2O[C@H](COC(=O)/C=C/c3cc(OC)c(O)c(OC)c3)[C@@H](O)[C@H](O)[C@H]2O)[C@@H]2C(CO)=CC[C@H]12
inactive: Potency [1] | Potency [2] | Potency [3] | Potency [4] | Potency [5] | Potency [6]

CC(C)(O)/C=C1/C(=O)C(C)(C)C(=O)C(C)(C)C1(O)O[C@@H]1O[C@H](COC(=O)c2cc(O)c(O)c(O)c2)[C@@H](O)[C@H](O)[C@H]1O (some centres undefined)
inactive: Potency [1] | Potency [2] | Potency [3] | Potency [4] | Potency [5] | Potency [6]

CCC1CC2C(C)=CC3CCCCC3C2(C)C2(OC(=O)C(C)(O)OC2=O)O1 (centres undefined)
inactive: Potency [1] | Potency [2] | Potency [3] | Potency [4] | Potency [5] | Potency [6]

O=C(COc1ccc(Cl)cc1)NC1CCC(NC(=O)COc2ccc(Cl)cc2)CC1 (centres undefined)
inactive: Potency [1] | Potency [2] | Potency [3] | Potency [4] | Potency [5] | Potency [6]

O=C(O)CCc1cccc(O[C@@H]2O[C@H](CO)[C@@H](O)[C@H](O)[C@H]2O)c1O
inactive: Potency [1] | Potency [2] | Potency [3] | Potency [4] | Potency [5] | Potency [6]

CC[C@H]1OC(=O)[C@H](C)[C@@H](O[C@H]2C[C@@](C)(OC)[C@@H](O)[C@H](C)O2)[C@H](C)[C@@H](O[C@@H]2O[C@H](C)C[C@H](N(C)C)[C@H]2O)[C@@](C)(O)C[C@@H](C)[C@@H]2N[C@@H](COCCOC)OC([C@H]2C)[C@]1(C)O
inactive: Potency [1] | Potency [2] | Potency [3] | Potency [4] | Potency [5] | Potency [6]

COC1C2=C(COC2=O)C2(C)CCCC(C)(CO)C2C1OC(=O)c1ccccc1 (centres undefined)
inactive: Potency [1] | Potency [2] | Potency [3] | Potency [4] | Potency [5] | Potency [6]

CC1=C(C)C(=O)OC(C(C)(O)C2CCC3C4CC=C5CC(OC6OC(COC7OC(CO)C(O)C(O)C7O)C(O)C(O)C6O)CC(O)C5(C)C4CCC32C)C1 (centres undefined)
inactive: Potency [1] | Potency [2] | Potency [3] | Potency [4] | Potency [5] | Potency [6]

O=C(O)c1ccc(CCCc2ccc(OCCc3ccc(F)cc3)cc2)o1
inactive: Potency [1] | Potency [2] | Potency [3] | Potency [4] | Potency [5] | Potency [6]

COC(=O)c1cc(CN2CCN(C(=N)N)CC2)cc(C(=O)N2CCN(C(=O)c3ccc(C(=N)N)cc3)CC2)c1
inactive: Potency [1] | Potency [2] | Potency [3] | Potency [4] | Potency [5] | Potency [6]

CNC(=O)[C@H]1O[C@@H](n2cnc3c(NCc4ccc(N)c(I)c4)ncnc32)[C@H](O)[C@@H]1O
inactive: activity change, negative = cytotoxicity [1] 20.5% [at 11.6 µM] | activity change, negative = cytotoxicity [2] -0.89% [at 11.6 µM] | activity change, negative = cytotoxicity [3] 0.696% [at 11.6 µM] | activity change, negative = cytotoxicity [4] -8.5% [at 11.6 µM] | activity change, negative = cytotoxicity [5] 15.7% [at 11.6 µM] | activity change, negative = cytotoxicity [6] 25.2% [at 11.6 µM]

COc1cc(/C=C/C(=O)O[C@H]2[C@H](OC(=O)/C=C/c3cc(OC)c(O)c(OC)c3)O[C@H](CO[C@@H]3O[C@H](CO)[C@@H](O)[C@H](O)[C@H]3O)[C@@H](O)[C@@H]2O)ccc1O
inactive: Potency [1] | Potency [2] | Potency [3] | Potency [4] | Potency [5] | Potency [6]

C[C@@H]1O[C@@H](O[C@@H]2[C@@H](O)[C@H](O[C@@H]3[C@@H](O)[C@@H](O)[C@H](O[C@H]4[C@H](OC(=O)[C@]56CCC(C)(C)C[C@H]5C5=CCC7[C@@]8(C)C[C@H](O)[C@H](O[C@@H]9O[C@H](C(=O)O)[C@@H](O)[C@H](O)[C@H]9O)[C@@](C)(CO)C8[C@H](O)C[C@@]7(C)[C@]5(C)CC6)OC[C@H](O)[C@@H]4O)O[C@H]3C)OC[C@H]2O)[C@H](O)[C@H](O)[C@H]1O (some centres undefined)
inactive: activity change, negative = cytotoxicity [1] -4.08% [at 6.55 µM] | activity change, negative = cytotoxicity [2] -1.61% [at 6.55 µM] | activity change, negative = cytotoxicity [3] 3.21% [at 6.55 µM] | activity change, negative = cytotoxicity [4] -6.44% [at 6.55 µM] | activity change, negative = cytotoxicity [5] -4.43% [at 6.55 µM] | activity change, negative = cytotoxicity [6] 4.06% [at 6.55 µM]

Clc1ccc(CN[C@H]2CCN(c3ncc(Br)cn3)C2)c(Cl)c1
inactive: Potency [1] | Potency [2] | Potency [3] | Potency [4] | Potency [5] | Potency [6]

CC1(C)C(O)CCC2(C)C1C(O)C=C1COC(=O)C12O (centres undefined)
inactive: Potency [1] | Potency [2] | Potency [3] | Potency [4] | Potency [5] | Potency [6]

CCC(C)C(N)C1=NC(C(=O)N[C@@H](CC(C)C)C(=O)N[C@H](CCC(=O)O)C(=O)N[C@H](C(=O)N[C@H]2CCCCNC(=O)[C@H](CC(N)=O)NC(=O)[C@@H](CC(=O)O)NC(=O)[C@H](Cc3cnc[nH]3)NC(=O)[C@@H](Cc3ccccc3)NC(=O)[C@H]([C@@H](C)CC)NC(=O)[C@@H](CCCN)NC2=O)[C@@H](C)CC)CS1 (some centres undefined) (X1-L[dE]IK[dOrn]I[dF]H[dD]N; lactam 4-C)
inactive: Potency [1] | Potency [2] | Potency [3] | Potency [4] | Potency [5] | Potency [6]

CCc1cc2c(=O)c(-c3nc4ccccc4s3)coc2c(CN2CCCCC2)c1O
inactive: Potency [1] | Potency [2] | Potency [3] | Potency [4] | Potency [5] | Potency [6]

Source: PubChem BioAssay (NCATS)
